Experimental data taken from PubChem BioAssay (Tox21).
Results filed as inconclusive are left out. Active and inactive are the calls of the source. Unless noted, the call rests on the fitted dose curve; in most records, active means well fitted curve in the direction sought with a large enough effect in the repeat runs; inconclusive means weak or mixed curves; inactive means flat fitted curve, though single readings scatter.

Legend:
[1] = qHTS assay to test for compound auto fluorescence at 535 nm (green) in HEK293 cells (AID 720680)
[2] = qHTS assay to test for compound auto fluorescence at 460 nm (blue) in HEK293 cell free culture (AID 720681)
How it was run: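 Blue fluorescence (Ex 405/Em 460 nm, triamterene-equivalent) was read immediately after pin transfer of compound or DMSO into medium (DMEM, 10% FBS) without cells.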

[3] = qHTS assay to test for compound auto fluorescence at 535 nm (green) in HEK293 cell free culture (AID 720682)
How it was run: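 Measurement is a direct plate read of green fluorescence (485 nm in, 535 nm out) after compound addition to serum-supplemented DMEM lacking cells, with fluorescein used to express intensities.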

[4] = qHTS assay to test for compound auto fluorescence at 590 nm (red) in HepG2 cell free culture (AID 720684)
How it was run: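 Steps: dispense MEM/10% FBS medium, no cells; pin compound or DMSO vehicle; read red channel, Ex/Em 540/590 nm. Output given as Rose Bengal sodium equivalents.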

[5] = qHTS assay to test for compound auto fluorescence at 460 nm (blue) in HepG2 cell free culture (AID 720685)
How it was run: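 Compound (23 nL) or DMSO pinned into cell-free MEM with 10% FBS; blue fluorescence read at 405/460 nm excitation/emission, expressed as auto-fluorescence equivalency to triamterene.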

[6] = qHTS assay to test for compound auto fluorescence at 535 nm (green) in HepG2 cell free culture (AID 720686)
[7] = qHTS assay to test for compound auto fluorescence at 460 nm (blue) in HepG2 cells (AID 720687)
How it was run: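 Blue-channel autofluorescence (Ex/Em 405/460 nm, triamterene-equivalent) was measured after 1 hr compound exposure at 37 C, 5% CO2. Cells were HepG2, plated overnight at 37 C in MEM plus 10% FBS.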

[8] = biological target: Glucocorticoid receptor (Homo sapiens) (UniProt P04150); experiment: qHTS assay to identify small molecule agonists of the glucocorticoid receptor (GR) signaling pathway (AID 720691; active means well fitted activation curve with a large enough effect in the signal ratio in the repeat runs, not every such curve was filed as active; the % refers to the signal ratio)
How it was run: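 Beta-lactamase reporter activity, read as fluorescence intensity, was measured in GR-bla HeLa cells exposed to compounds for 18 h at 37 C and then loaded with LiveBLAzer B/G FRET substrate for 2 h at room temperature.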

[9] = biological target: Glucocorticoid receptor (Homo sapiens) (UniProt P04150); experiment: qHTS assay to identify small molecule antagonists of the glucocorticoid receptor (GR) signaling pathway (AID 720692; active means well fitted inhibition curve with a large enough effect in the signal ratio in the repeat runs, not every such curve was filed as active; the % refers to the signal ratio)
How it was run: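 Fluorescence from cleaved LiveBLAzer B/G FRET substrate reports GRE-driven beta-lactamase in HeLa cells; compounds are tested against 5 nM dexamethasone (final) over 18 h at 37 C, substrate incubation 2 h at room temperature.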

[10] = qHTS assay to test for compound auto fluorescence at 590 nm (red) in HEK293 cell free culture (AID 720683)
How it was run: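 Red-channel autofluorescence of compounds in culture medium (DMEM, 10% FBS), no cells, measured at 540/590 nm. Rose Bengal sodium is the reference fluorophore for equivalence.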
On the % scale 0 is the no-effect control and ±100 the full control effect.

Sequence of Glucocorticoid receptor (Homo sapiens) (P04150 whole entry, looked up): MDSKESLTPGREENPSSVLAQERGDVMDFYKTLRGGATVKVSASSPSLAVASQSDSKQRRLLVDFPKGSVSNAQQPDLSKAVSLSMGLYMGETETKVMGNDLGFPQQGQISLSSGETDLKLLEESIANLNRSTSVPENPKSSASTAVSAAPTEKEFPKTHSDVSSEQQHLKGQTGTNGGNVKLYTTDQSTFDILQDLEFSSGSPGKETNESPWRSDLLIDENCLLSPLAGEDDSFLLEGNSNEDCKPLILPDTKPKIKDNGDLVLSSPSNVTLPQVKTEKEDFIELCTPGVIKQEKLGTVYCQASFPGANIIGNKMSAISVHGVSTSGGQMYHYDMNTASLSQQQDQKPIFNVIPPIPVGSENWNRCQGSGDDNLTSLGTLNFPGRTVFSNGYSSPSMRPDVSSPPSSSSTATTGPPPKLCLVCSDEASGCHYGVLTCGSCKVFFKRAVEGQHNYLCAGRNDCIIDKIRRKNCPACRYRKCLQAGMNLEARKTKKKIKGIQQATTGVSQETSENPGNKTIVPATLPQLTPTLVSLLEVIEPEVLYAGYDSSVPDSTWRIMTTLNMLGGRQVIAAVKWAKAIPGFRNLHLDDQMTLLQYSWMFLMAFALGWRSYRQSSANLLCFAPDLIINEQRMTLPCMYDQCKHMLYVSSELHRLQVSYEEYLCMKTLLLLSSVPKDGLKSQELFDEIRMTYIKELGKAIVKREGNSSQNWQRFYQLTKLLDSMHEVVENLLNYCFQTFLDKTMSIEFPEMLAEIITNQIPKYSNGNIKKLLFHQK

NNc1nnc(NN)c2ccccc12
inactive: outcome [1] | outcome [2] | outcome [3] | outcome [4] | outcome [5] | outcome [6] | outcome [7]

CCCCCCCC/C=C\CCCCCCCC(=O)OCCCC
inactive: fluorescence, % of fluorescein [1] 0.0126% [at 18.6 µM] | fluorescence, % of fluorescent control [2] -0.0858% [at 18.6 µM] | activity change [3] -0.0648% [at 18.6 µM] | fluorescence, % of Rose Bengal [4] 0.134% [at 18.6 µM] | fluorescence, % of fluorescent control [5] -0.0292% [at 18.6 µM] | fluorescence, % of fluorescein control [6] -0.0278% [at 18.6 µM] | fluorescence, % of fluorescent control [7] -0.0041% [at 18.6 µM] | Potency [8] | outcome [9]

O=C(CCNNC(=O)c1ccncc1)NCc1ccccc1
inactive: outcome [1] | outcome [2] | outcome [3] | outcome [4] | outcome [5] | outcome [6] | outcome [7] | Potency [8] | outcome [9]

O=C(NCCN1CCOCC1)c1ccc(Cl)cc1
inactive: outcome [1] | outcome [2] | outcome [10] | outcome [4] | outcome [5] | outcome [6] | outcome [7]

CCOc1cc(NC(C)=O)ccc1C(=O)OC
inactive: outcome [1] | outcome [2] | outcome [3] | outcome [4] | outcome [5] | outcome [6] | outcome [7] | Potency [8] | outcome [9]

C=Cc1ccccn1
inactive: outcome [1] | outcome [2] | outcome [3] | outcome [4] | outcome [5] | outcome [6] | outcome [7] | Potency [8] | outcome [9]

CCCCCCCCOS(=O)(=O)O
inactive: outcome [1] | outcome [2] | outcome [3] | outcome [4] | outcome [5] | outcome [6] | outcome [7] | Potency [8] | outcome [9]

N[C@@H](CCC(=O)Nc1ccc([N+](=O)[O-])cc1)C(=O)O
inactive: outcome [1] | outcome [2] | outcome [3] | outcome [4] | outcome [5] | outcome [6] | outcome [7] | Potency [8] | outcome [9]

C[C@H](CCC(=O)O)[C@H]1CC[C@H]2[C@@H]3C(=O)C[C@@H]4CC(=O)CC[C@]4(C)[C@H]3CC(=O)[C@]12C
inactive: outcome [1] | outcome [2] | outcome [3] | outcome [4] | outcome [5] | outcome [6] | outcome [7] | Potency [8] | outcome [9]

CC(=O)NCc1c(I)c(NC(C)=O)c(I)c(C(=O)O)c1I
inactive: outcome [1] | outcome [2] | outcome [10] | outcome [4] | outcome [5] | outcome [6] | outcome [7]

CCCOC(=O)C(C)O (centres undefined)
inactive: outcome [1] | outcome [2] | outcome [10] | outcome [4] | outcome [5] | outcome [6] | outcome [7]

O=P(O)(O)OP(=O)(O)O
inactive: outcome [1] | outcome [2] | outcome [10] | outcome [4] | outcome [5] | outcome [6] | outcome [7] | Potency [8] | outcome [9]

O=S(=O)(O)CCN1CCN(CCO)CC1
inactive: outcome [1] | outcome [2] | outcome [4] | outcome [5] | outcome [6] | outcome [7] | Potency [8] | outcome [9]

COC(=O)CCCCCCCC(=O)OC
inactive: outcome [1] | outcome [2] | outcome [10] | outcome [4] | outcome [5] | outcome [6] | outcome [7] | Potency [8] | outcome [9]

CC(C)(C)OC(=O)c1ccc(O)cc1
inactive: outcome [1] | outcome [2] | outcome [10] | outcome [4] | outcome [5] | outcome [6] | outcome [7] | Potency [8]

NCCN1CCOCC1
inactive: outcome [1] | outcome [2] | outcome [10] | outcome [4] | outcome [5] | outcome [6] | outcome [7] | Potency [8] | outcome [9]

CCOCCOCCOCC
inactive: outcome [1] | outcome [2] | outcome [10] | outcome [4] | outcome [5] | outcome [6] | outcome [7] | Potency [8] | outcome [9]

N[C@@H](CCC(=O)N[C@@H](CS)C(=O)NCC(=O)O)C(=O)O
inactive: outcome [1] | outcome [2] | outcome [10] | outcome [4] | outcome [5] | outcome [6] | outcome [7]

C[Si](C)(C)C
inactive: outcome [1] | outcome [2] | outcome [10] | outcome [4] | outcome [5] | outcome [6] | outcome [7] | Potency [8] | outcome [9]

O=C(OCC(COC(=O)c1cccnc1)(COC(=O)c1cccnc1)COC(=O)c1cccnc1)c1cccnc1
inactive: outcome [1] | outcome [2] | outcome [10] | outcome [4] | outcome [5] | outcome [6] | outcome [7] | Potency [8] | outcome [9]

CCO[Si](CCCS)(OCC)OCC
inactive: outcome [1] | outcome [2] | outcome [10] | outcome [4] | outcome [5] | outcome [6] | outcome [7] | Potency [8] | outcome [9]

CN1C(C)(C)CCCC1(C)C
inactive: outcome [1] | outcome [2] | outcome [10] | outcome [4] | outcome [5] | outcome [6] | outcome [7] | Potency [8]

CC(C)N(c1ccccc1)C(C)C
inactive: outcome [1] | outcome [2] | outcome [10] | outcome [4] | outcome [5] | outcome [6] | outcome [7] | Potency [8] | outcome [9]

C=C(C)C(=O)OCCN(CC)CC
inactive: outcome [1] | outcome [2] | outcome [10] | outcome [4] | outcome [5] | outcome [6] | outcome [7] | Potency [8] | outcome [9]

CC(=O)CCCCn1c(=O)c2c(ncn2C)n(C)c1=O
inactive: fluorescence, % of fluorescein [1] 0.0863% [at 18.6 µM] | fluorescence, % of fluorescent control [2] 0.0365% [at 18.6 µM] | fluorescence, % of fluorescent control [10] 0.153% [at 18.6 µM] | fluorescence, % of Rose Bengal [4] -0.221% [at 18.6 µM] | fluorescence, % of fluorescent control [5] 0.0657% [at 18.6 µM] | fluorescence, % of fluorescein control [6] -0.0364% [at 18.6 µM] | fluorescence, % of fluorescent control [7] 0.0705% [at 18.6 µM] | Potency [8] | outcome [9]

CCCCCCOc1ccccc1C(N)=O
inactive: outcome [1] | outcome [2] | outcome [10] | outcome [4] | outcome [5] | outcome [6] | outcome [7] | Potency [8]

CCCCCCN
inactive: outcome [1] | outcome [2] | outcome [10] | outcome [4] | outcome [5] | outcome [6] | outcome [7] | Potency [8] | outcome [9]

O=C1CCCC(=O)O1
inactive: outcome [1] | outcome [2] | outcome [4] | outcome [5] | outcome [6] | outcome [7]

O=C(OCC1(COC(=O)c2cccnc2)CCCC(COC(=O)c2cccnc2)(COC(=O)c2cccnc2)C1O)c1cccnc1
inactive: outcome [1] | outcome [2] | outcome [10] | outcome [4] | outcome [5] | outcome [6] | outcome [7] | Potency [8] | outcome [9]

CC(=O)/C=C/C1C(C)=CCC(C)C1(C)C (centres undefined)
inactive: outcome [1] | outcome [2] | outcome [10] | outcome [4] | outcome [5] | outcome [6] | outcome [7] | Potency [8] | outcome [9]

O=C(CCN1CCN(CCO)CC1)N1c2ccccc2Sc2ccc(C(F)(F)F)cc21
inactive: outcome [1] | outcome [2] | outcome [10] | outcome [4] | outcome [5] | outcome [6] | outcome [7]

O=C(NCC(O)CO)c1c(I)c(C(=O)NCC(O)CO)c(I)c(N(CCO)C(=O)CO)c1I (centres undefined)
inactive: fluorescence, % of fluorescein [1] -0.0067% [at 18.6 µM] | fluorescence, % of fluorescent control [2] -0.0567% [at 18.6 µM] | fluorescence, % of fluorescent control [10] 0.453% [at 18.6 µM] | fluorescence, % of Rose Bengal [4] 0.343% [at 18.6 µM] | fluorescence, % of fluorescent control [5] -0.1% [at 18.6 µM] | fluorescence, % of fluorescein control [6] -0.0658% [at 18.6 µM] | fluorescence, % of fluorescent control [7] -0.0045% [at 18.6 µM] | Potency [8]

CC(C)(C)NC(N)=O
inactive: outcome [1] | outcome [2] | outcome [10] | outcome [4] | outcome [5] | outcome [6] | outcome [7] | Potency [8] | outcome [9]

CC(=O)c1sc(C)nc1C
inactive: outcome [1] | outcome [2] | outcome [4] | outcome [5] | outcome [6] | outcome [7] | Potency [8] | outcome [9]

CC(=O)OC(C)OC(=O)C(C)c1ccc(-c2ccccc2)c(F)c1 (centres undefined)
inactive: outcome [1] | outcome [2] | outcome [10] | outcome [4] | outcome [5] | outcome [6] | outcome [7] | Potency [8] | outcome [9]

C=C(C)C(=O)OCCOP(=O)(O)OCCOC(=O)C(=C)C
inactive: outcome [1] | outcome [2] | outcome [4] | outcome [5] | outcome [6] | outcome [7] | Potency [8] | outcome [9]

CN1CCN(CC(=O)N2c3ccccc3C(=O)Nc3cccnc32)CC1
inactive: outcome [1] | outcome [2] | outcome [10] | outcome [4] | outcome [5] | outcome [6] | outcome [7] | Potency [8]

O=S(=O)(O)c1ccc2cc(O)c(S(=O)(=O)O)cc2c1
inactive: outcome [1] | outcome [3] | outcome [10] | outcome [4] | outcome [6] | outcome [7] | Potency [8] | outcome [9]

NS(=O)(=O)c1ccc(NC(=O)CCC(=O)O)cc1
inactive: outcome [1] | outcome [2] | outcome [10] | outcome [4] | outcome [5] | outcome [6] | outcome [7] | Potency [8] | outcome [9]

CC(C)(C)c1n[nH]c(=S)n(N)c1=O
inactive: outcome [1] | outcome [2] | outcome [10] | outcome [4] | outcome [5] | outcome [6] | outcome [7] | Potency [8] | outcome [9]

C=CCCCCCCCCCCCC
inactive: outcome [1] | outcome [2] | outcome [10] | outcome [4] | outcome [5] | outcome [6] | outcome [7] | Potency [8] | outcome [9]

CCCC(=O)C(C)=O
inactive: outcome [1] | outcome [2] | outcome [10] | outcome [4] | outcome [5] | outcome [6] | outcome [7] | Potency [8] | outcome [9]

O=C(Nc1ccc(Cl)c(Cl)c1)C1CC1
inactive: outcome [1] | outcome [2] | outcome [10] | outcome [4] | outcome [5] | outcome [6] | outcome [7] | Potency [8] | outcome [9]

CCNC(=O)C1CC(C)CCC1C(C)C (centres undefined)
inactive: outcome [1] | outcome [2] | outcome [10] | outcome [4] | outcome [5] | outcome [6] | outcome [7] | Potency [8] | outcome [9]

CC(C)(C)c1cc(CCC(=O)NN)cc(C(C)(C)C)c1O
inactive: outcome [1] | outcome [2] | outcome [10] | outcome [4] | outcome [5] | outcome [6] | outcome [7]
